Measurements published in PubChem BioAssay (NCATS).
Results filed as inconclusive are left out. A number with no mark means an inactive call. Active and inactive are the calls of the source. Calls follow the shape of the dose curve; as a rule, active = well fitted cell-killing curve with a large enough effect; inconclusive = small, poorly fitted or top-dose-only effect; inactive = no such curve, though single readings can be large or run the other way.

experiment: qHTS of pediatric cancer cell lines to identify multiple opportunities for drug repurposing: Primary screen for Rh41 cells (AID 1347108); conditions: Rh41 rhabdomyosarcoma viability, CellTiter-Glo luminescence, 48 h; series mostly up to 46 µM; activity change, negative = cytotoxic: at the top concentration; also: nearly all actives have a fitted effect of over 70% in size;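 as to activity change, negative = cytotoxic: luminescence drop marks cytotoxic hits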
Summary of the method: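 Viability was measured as metabolically active cells after 48 hours of treatment, read by CellTiter-Glo luminescence. Compounds were tested at multiple final concentrations, giving concentration-response curves.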
Potency is read from the fitted curve at half-maximal effect.

SMILES	Potency	activity change, negative = cytotoxic [%]
N#Cc1c(C2CCNCC2)cc(-c2c(O)cccc2OCC2CC2)nc1N	14.8 µM (active)	
C=CC(=O)N1CCc2ccc(-n3c(=O)ccc4cnc5ccc(-c6cnn(C)c6)cc5c43)cc21	3.72 µM (active)	
CC(C)c1cnn2c(NCc3ccccc3)cc(NCCCCCCN)nc12	7.43 µM (active)	
O=C(O)CCCCCC(=O)NN=C1CCCC1		18.4
C#C[C@]1(O)CC[C@@H]2[C@@H]3CCc4cc(O)ccc4[C@H]3CC[C@@]21C	23.5 µM (active)	
C=Cc1c(C)c2cc3nc(cc4[nH]c(cc5nc(cc1[nH]2)C(C)=C5CCC(=O)O)c(CCC(=O)OC)c4C)[C@@]1(C)C3=CC=C(C(=O)OC)[C@H]1C(=O)OC	0.0743 µM (active)	
C[C@@H](NCc1cc2ccccc2[nH]1)c1cccc2ccccc12		18.5
Cc1cn([C@@H]2O[C@H](CO)[C@@H](O)[C@H]2F)c(=O)[nH]c1=O		45.4
C=C[C@@H]1CN2CCC1C[C@H]2[C@H](O)c1ccnc2ccc(OC)cc12 (stereo not given in full)		23.3
C[C@]12CCC(=O)C=C1[C@@H]1CC1[C@H]1[C@H]3[C@@H]4C[C@H]4[C@@]4(CCC(=O)O4)[C@@]3(C)CC[C@H]12 (stereo not given in full)		6.52
CCCNC(=O)[C@H]1O[C@H]1C(=O)N[C@H](C(=O)N1CCC[C@@H]1C(=O)OC)C(C)CC (stereo not given in full)	7.43 µM (active)	
COc1cc(C[C@@H](CO)[C@H](CO)Cc2ccc(O)c(OC)c2)ccc1O	0.935 µM (active)	
Cn1cc(C2=C(c3c4n(c5ccccc35)CCC(CN)C4)C(=O)NC2=O)c2ccccc21 (stereo not given)	23.5 µM (active)	
C#Cc1cccc(Nc2ncnc3cc(OCCOC)c(OCCO)cc23)c1	7.43 µM (active)	
CCOC(=O)C=C[C@H](C[C@@H]1CCNC1=O)NC(=O)[C@@H](CC(=O)[C@@H](NC(=O)c1cc(C)on1)C(C)C)Cc1ccc(F)cc1		30.3
NC(=O)c1ncn([C@@H]2O[C@H](CO)[C@@H](O)[C@@H]2O)c1N		5.04
Oc1cc2c(cc1O)C1c3ccc(O)c(O)c3OCC1(O)C2 (stereo not given)		29.6
CCCc1nc(C(C)(C)O)c(C(=O)O)n1Cc1ccc(-c2ccccc2-c2nn[nH]n2)cc1		19.5
C[C@H](O)[C@@H]1C(=O)N2C(C(=O)O)=C(S[C@@H]3CN[C@H](CNS(N)(=O)=O)C3)[C@@H](C)[C@@H]12		24.6
Cc1ccccc1C(=O)Nc1ccc(C(=O)N2CCCC(O)c3cc(Cl)ccc32)c(C)c1 (stereo not given)		17.8
